Rows were chosen to be rich in hits. Some 3.5% of all compounds tested hit in one or more screens of this group.
3CLpro inhibitor – SARS-CoV 3CLpro protease inhibition. 0.14% of 290,000 active. P0C6X7. AID 1706. recombinant SARS-CoV 3CLpro, quenched FRET peptide cleavage. inhibition, % at 6 µM; in the data active means inhibition above about 12%
Anthrax LF inh2 – inhibitors of Bacillus anthracis lethal factor protease; P15917; multiplex microsphere protease cleavage assay, LF; inhibition, % at 10 µM; 0.12% of 360,000 active; AID 588501
BoNT-F LC inh – inhibitors of Botulinum neurotoxin F light chain protease; Multiplex microsphere protease cleavage assay, flow cytometry; inhibition, % at 10 µM; 0.22% of 360,000 active; in the data active means inhibition above about 35%, passing the limit was not always enough; inconclusive means no clear call, values can overlap the other calls
BoNT A protease – blocks Botulinum neurotoxin A light chain protease; multiplex microsphere protease substrate cleavage, flow cytometry; inhibition, % at 10 µM; 0.17% of 360,000 active
Bead autofluor – compound fluorescence in toxin protease inhibitor counterscreen | compound autofluorescence counterscreen, microsphere flow cytometry; hits give high values | fluorescence intensity (test concentration not listed) | 3.1% of 360,000 active; in the data active means fluorescence intensity above about 16000; inconclusive means no clear call, values can overlap the other calls
Large screens that a line does not name were inactive. Unless noted, no stated cut-off is given here; in the data, active means inhibition above about 30%; inconclusive means no clear call, values can overlap the other calls; inactive means below that.

COc1ccccc1NC(=O)NC(=O)c1ccccc1	BoNT-F LC inh inconclusive
O=c1c2ccccc2nc(/C=C/c2ccccn2)n1-c1ccccc1	BoNT-F LC inh inconclusive
CC1(C(=O)NS(=O)(=O)c2ccc(Cl)cc2)CCN1C(=O)c1ccco1 (centres undefined)	none (no result: 3CLpro inhibitor)
Cc1cccc(NC(=O)Cn2c(=O)n3nc(CCn4nc(C)cc4C)nc3c3ccccc32)c1	Bead autofluor 21276
CCOC(=O)C1CCCCC12C(C#N)=C(N)Oc1n[nH]c(C)c12 (centres undefined)	none
CN(C)c1ccc(CNn2cnnc2SCc2ccc(F)cc2)cc1	none
COc1ccc2cc3cc(C(=O)NCCCN4CCOCC4)oc3nc2c1	none
CCOC(=O)CSc1nnc2n(C3CCCCC3)c(=O)c3c4c(sc3n12)CCCC4	Bead autofluor 23468
COc1ccccc1-n1cnc2cc(NCc3ccccn3)ccc21	Bead autofluor 22276
CC(C)CNC(=O)C(=O)NNC(=O)C1CCCCC1	Bead autofluor 21511
COc1cccc(CNC(=O)CN(C)S(=O)(=O)c2cccc3cccnc23)c1	none
COc1ccc(Br)c(C(=O)OCC(=O)NC(=O)NC2CCCC2)c1	BoNT-F LC inh inconclusive (no result: 3CLpro inhibitor)
CN(CC(=O)Nc1ccc(F)c(F)c1)S(=O)(=O)c1cccc2nsnc12	none
CC(=O)Nc1ccc(S(=O)(=O)NC2(C(F)(F)F)NC(=O)N(C3CCCC3)C2=O)cc1 (centres undefined)	Bead autofluor 22547
O=C(CCS(=O)(=O)c1cccs1)Nc1ccc(C(=O)NCc2ccc(F)cc2)cc1	none
COc1ccc(C(=O)NCc2ccc3c(c2)OCO3)cc1	none
Cc1cc2oc(C(=O)N(Cc3ccccc3)C3CCS(=O)(=O)C3)cc(=O)c2cc1Cl (centres undefined)	Bead autofluor 19953
O=C(CSc1ncccc1-c1nc2ccccc2[nH]1)NCc1ccco1	none
COC(=O)c1ccc(Cn2c(C)c(C(=O)Nc3cccc(Oc4ccccc4)c3)sc2=O)o1	none (no result: 3CLpro inhibitor)
Cc1cc(C)c(C)c(S(=O)(=O)N2CCN(CC(=O)c3c(N)n(Cc4ccccc4)c(=O)n(C)c3=O)CC2)c1C	none
CC(C)(C)NC(=O)CN(C(=O)C1(C)CC(=O)N=C2C=CC=CN21)C1CCCC1 (centres undefined)	Bead autofluor 23762
CSC1=N/C(=C\c2ccccc2)C(=O)N1C	Bead autofluor 21913
NC(=O)CN1C(=O)NC2(CCCc3sccc32)C1=O (centres undefined)	none
Cn1c(SCC(=O)N2CCOCC2)nnc1-c1cccc(NC(=O)c2ccccc2F)c1	Bead autofluor 20837
Cc1ccc([N+](=O)[O-])cc1S(=O)(=O)Nc1ccc(O)c(Sc2ncn[nH]2)c1	none
CCN(CC)C(=O)CC(c1ccccc1)c1ccco1 (centres undefined)	Bead autofluor 24247
Cc1ccc(CNC(=O)C2CCC(=O)N2CCc2ccccc2)cc1 (centres undefined)	Bead autofluor 20485
O=C1Nc2ccccc2N=C(c2ccccc2)C1N1CCOCC1 (centres undefined)	BoNT A protease inconclusive, Bead autofluor 21946
Cc1ccc2c(C)c(C(=O)N3CCC(O)(c4ccccc4)CC3)oc2c1C	none
COc1ccc(-n2c(NCCN(C)C)nc3sc4c(c3c2=O)CCCCC4)cc1	Bead autofluor 22405
Cc1c2cc(O)c(=O)cc-2oc2cc(O)c(O)cc12	Bead autofluor 17336
O=C(O)c1nnn(-c2ccc([N+](=O)[O-])cc2)c1-c1ccccc1	BoNT-F LC inh inconclusive
CCN(CC)CCN(Cc1cc2cc3c(cc2[nH]c1=O)OCCO3)C(=O)NC1CCCCC1	none
O=C(Nc1cccc(C(F)(F)F)c1)N1CCC(c2nc(-c3ccc(F)cc3)no2)CC1	Bead autofluor 20249
CCCCSc1nc(NCc2ccco2)c2c3c(sc2n1)COC(C)(C)C3	Bead autofluor 16223
Cc1ccccc1NC(=O)c1cccc(C(=O)Nc2ccccc2C)c1	BoNT-F LC inh inconclusive (no result: 3CLpro inhibitor)
CCOC(=O)c1[nH]c(C)c(C(=O)N(C)Cc2ccccc2)c1C	Bead autofluor 18491
Nc1c(C(=O)NC2CCCC2)c2nc3ccccc3nc2n1N	none
O=C1CCC(=O)N1c1ccc(NCCc2cccc(F)c2)c([N+](=O)[O-])c1	none
C/C(CC(=O)Nc1ccccn1)=N\NC(=O)Cc1cccc2ccccc12	BoNT A protease inconclusive, Bead autofluor 23733

High-throughput results as filed in PubChem.
